# Data from PubChem BioAssay (NCATS).
# “And” between values parts separate entries of the source, which are not always exact repeats. Equal entries are not always repeated. A number with no mark means an inactive call. Records with an inconclusive call do not appear. A call without a number means that no potency is given here. The source made the active and inactive calls. Unless noted, calls come from the whole dose curve; as a rule, active = well fitted curve in the direction sought with a large enough effect; inconclusive = small, poorly fitted or top-dose-only effect, or another doubt; inactive = no such curve, though single readings can be large; an effect the other way counts as inactive or inconclusive.
# Key:
# [1] = qHTS for Inhibitors of Cell Surface uPA Generation: Validation Assay (AID 493164); conditions: mouse cells, plasminogen activation; series mostly up to 38.3 µM;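 note: RAW 264.7 macrophage cells exposed to compound for 18 h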
# Procedure, shortened: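 RAW 264.7, 4000 cells/well, o/n plating; cpd 7-pt 1:5 dilution 2.45 nM–38.3 uM final; 18 h, 37 C/5% CO2; ATP-Lite, 5 s luminescence exposure.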
# [2] = target: Galactokinase (Homo sapiens) (UniProt P51570); test: qHTS Validation Assay for Inhibitors of Human Galactokinase (GALK) (AID 493189); conditions: purified human GALK enzyme activity, qHTS 7-point titration; series mostly up to 57.5 µM
# Procedure, shortened: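 Luminescence from leftover ATP (Kinase-Glo Plus, 10 min) served as read-out after a 1 h room-temperature reaction of 5 nM GALK, 100 uM galactose and 35 uM ATP at pH8.0.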
# [3] = Validation screen for small molecules that induce DNA re-replication in SW480 colon adenocarcinoma cells (AID 504364); conditions: DNA re-replication phenotype (high-content imaging); series mostly up to 46.1 µM; note: potency is the fitted concentration of half-maximal effect
# Procedure, shortened: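 SW480 cells seeded at 250 per well were exposed to compound or DMSO for 48 hr at 37 C, 5% CO2, then stained with Hoechst for 40 min. DNA content per nucleus was imaged (405 nm ex, 500-530 nm em).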
# [4] = target: Peptidyl-prolyl cis-trans isomerase NIMA-interacting 1 (Homo sapiens) (UniProt Q13526); test: qHTS Validation Assay to Find Inhibitors of Pin1 (AID 504536; active = well fitted inhibition curve with a large enough effect in the polarisation, with a control signal flat, not every such curve was filed as active; the % refers to the polarisation); conditions: Pin1 fluorescence polarization peptide binding assay; series mostly up to 57.5 µM
# Procedure, shortened: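 Fluorescence polarization competition: compounds (titration) displace HiFluor-488-labeled Pin1-1b peptide from Pin1 (0.3 uM final) in pH 7.5 HEPES buffer with DTT, 10 min at room temperature; %Activity normalized to no-enzyme wells, curves fitted.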
# [5] = target: Phosphoglycerate kinase, glycosomal (Trypanosoma brucei brucei) (UniProt P07378); test: qHTS Validation Assay to Find Inhibitors of Phosphoglycerate Kinase (AID 504547); conditions: enzymatic PGK inhibition, coupled luminescence read-out; series mostly up to 57.5 µM
# Procedure, shortened: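 Inhibition of the enzyme is judged by a Kinase-Glo Plus luminescent signal following a one-hour incubation at room temperature. Because 1,3-BPG is unstable, it is made in situ by GAPDH at 100nM final; no-PGK wells define the baseline.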
# [6] = target: phosphoglycerate mutase (Leishmania major) (UniProt Q4Q090); test: qHTS Validation Assay to Find Inhibitors of Phosphoglycerate Mutase (AID 504548); conditions: biochemical enzyme activity; Potency: inhibition qHTS; series mostly up to 57.5 µM
# Procedure, shortened: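 Lm PGAM at 1.25 nM final with substrate in 100 mM TEA pH 7.6, 5 mM MgCl2, 0.01% Tween-20; 45 min at room temperature. Kinase-GloPlus added, 10 min, end-point luminescence read.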
# [7] = target: Ubiquitin carboxyl-terminal hydrolase 1 (Homo sapiens) (UniProt O94782); test: Inhibitors of USP1/UAF1: Pilot qHTS (AID 504865); conditions: purified USP1/UAF1, Ub-rhodamine cleavage fluorescence; series mostly up to 114 µM; note: nearly all actives have a fitted effect of over 35% in size; note: potency is the fitted concentration of half-maximal effect
# Procedure, shortened: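 1nM USP1/UAF1 + cpd, 15 min RT; start w/ Ub-Rho 150nM final; kinetic FL 480/540 nm, 6 reads q60 s. Buffer 50mM HEPES pH 7.8, 0.5mM EDTA, 1mM TCEP, 0.01% Tween-20, 0.1 mg/ml BSA.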
# [8] = qHTS for Inhibitors of ATXN expression: Validation of Cytotoxic Assay (AID 588349); conditions: cytotoxicity counter-screen for ATXN expression inhibitors, cell viability; series mostly up to 57.1 µM
# Procedure, shortened: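 HEK293 cells were dosed with titrated compounds for 72 hr at 37 degrees C. Viability was read by CellTiter Glo luminescence, with intracellular ATP as the marker of cell survival.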
# [9] = qHTS for Inhibitors of ATXN expression: Validation (AID 588378); conditions: cell-based ATXN2 expression reporter assay, luminescence; series mostly up to 57.1 µM; note: nearly all actives have a fitted effect of over 75% in size
# Procedure, shortened: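 Cells: HEK293-ATXN2-FFLuc, phenol-red free DMEM, 2 h attachment. Compound pin-transfer, 24 h, 37 degrees C, 5% CO2. CellTiter-Fluor 30 min, Ex405/Em525; Bright-Glo 5 min, luminescence 2 s exposure.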
# [10] = target: DNA dC->dU-editing enzyme APOBEC-3G (Homo sapiens) (UniProt Q9HC16); test: qHTS for inhibitors of Vif-A3G interactions: Validation (AID 588379); conditions: Vif-A3G protein interaction assay; series mostly up to 46.1 µM
# Procedure, shortened: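 HeLa cells stably expressing Vif and A3G-eYFP, 700 cells/well, incubated overnight at 37 deg C, then exposed to compound overnight at 37 deg C. Inhibition of Vif-mediated degradation read as increased yellow fluorescence (Ex 488/Em 500-530) by laser-scanning cytometry.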
# [11] = target: Estrogen receptor (Homo sapiens) (UniProt P03372); test: qHTS assay for small molecule antagonists of estrogen receptor alpha signaling (AID 588513; active = well fitted curve in the direction sought with a large enough effect in the signal ratio, with a control signal flat, not every such curve was filed as active; the % refers to the signal ratio); conditions: ER-alpha-UAS-bla HEK293, beta-lactamase ratio, antagonist mode; series mostly up to 76.9 µM
# Procedure, shortened: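 Beta-lactamase reporter, antagonist mode, HEK 293 GripTite cells; 0.5nM E2 stimulus, 18 h, 37 C; CCF4 dye 2 h RT; fluorescence. IC50 and efficacy from Hill fits, normalized to E2 and DMSO.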
# [12] = target: Estrogen receptor (Homo sapiens) (UniProt P03372); test: qHTS assay for small molecule agonists of estrogen receptor alpha signaling (AID 588514; calls by dose curve; note: nearly all actives have a fitted effect of over 70% in size); conditions: ER-alpha-UAS-bla HEK293, beta-lactamase ratio, 18 h, percent of full estradiol response, vehicle zero; series mostly up to 76.8 µM
# Procedure, shortened: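 ER-alpha-UAS-bla GripTite HEK 293 cells in medium with 2% charcoal/dextran-treated FBS were treated with compound titrations at 37 C for 18 hrs; beta-lactamase reporter read by CCF4 fluorescence after 2 hrs at RT.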
# [13] = target: Androgen receptor (Homo sapiens) (UniProt P10275); test: qHTS assay for small molecule agonists of androgen receptor signaling (AID 588515; active = well fitted curve in the direction sought with a large enough effect in the signal ratio, with a control signal flat; the % refers to the signal ratio); conditions: AR-UAS-bla HEK293, beta-lactamase ratio, agonist 16 h; active compounds read high
# Procedure, shortened: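 EC50 and efficacy came from Hill fits of titrations (up to 92 uM) normalized to 30 nM R1881 as 100% and DMSO as 0%. Compound exposure was 16 h at 37 C on AR-UAS-bla HEK293 cells, with a 405/460/530 nm CCF4 fluorescence read.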
# [14] = target: Androgen receptor (Homo sapiens) (UniProt P10275); test: qHTS assay for small molecule antagonists of androgen receptor signaling (AID 588516; active = well fitted curve in the direction sought with a large enough effect in the signal ratio, with a control signal flat, not every such curve was filed as active; the % refers to the signal ratio); conditions: AR-UAS-bla HEK293, beta-lactamase ratio, antagonist mode, 16 h; series mostly up to 76.8 µM
# Procedure, shortened: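 HEK293 AR-UAS-bla cells, 10% dialyzed FBS medium; cpd titration + R1881 10 nM final, 16 h 37 C; CCF4 2 h RT; FRET ratio; IC50/efficacy via Hill fit.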
# [15] = target: Glucocorticoid receptor (Homo sapiens) (UniProt P04150); test: qHTS assay for small molecule antagonists of glucocorticoid receptor signaling (AID 588533; active = well fitted inhibition curve with a large enough effect in the signal ratio, with a control signal flat, not every such curve was filed as active; the % refers to the signal ratio;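 note: cells stimulated with 2 nM dexamethasone as agonist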); conditions: HeLa MMTV-bla, GRE beta-lactamase ratio, antagonist mode, 18 h; series mostly up to 76.8 µM
# Procedure, shortened: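 Antagonist-mode qHTS: compound titrations added to GRE-bla HeLa cells, then dexamethasone 2 nM final; 18 h, 37 C. CCF4 FRET fluorescence normalized to dexamethasone and DMSO; IC50 from Hill fit.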
# [16] = target: Peroxisome proliferator-activated receptor gamma (Homo sapiens) (UniProt P37231); test: qHTS assay for small molecule agonists of peroxisome proliferator-activated receptor gamma signaling (AID 588536; active = well fitted curve in the direction sought with a large enough effect in the signal ratio, with a control signal flat, not every such curve was filed as active; the % refers to the signal ratio); conditions: HEK293 PPARg-UAS-bla, beta-lactamase ratio, 16 h, percent of rosiglitazone response, DMSO as zero; series mostly up to 76.7 µM
# Procedure, shortened: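 GeneBLAzer PPAR-gamma-UAS-bla HEK293 cells in 1% charcoal/dextran-treated FBS medium were treated 16 h at 37 C with compounds. Beta-lactamase activity was read by CCF4 ratio (460/530 nm). Response was normalized to 2 uM rosiglitazone (100%) and DMSO, then Hill-fitted for EC50 and efficacy.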
# [17] = target: Peroxisome proliferator-activated receptor gamma (Homo sapiens) (UniProt P37231); test: qHTS assay for small molecule antagonists of peroxisome proliferator-activated receptor gamma signaling (AID 588537; active = well fitted inhibition curve with a large enough effect in the signal ratio, with a control signal flat, not every such curve was filed as active; the % refers to the signal ratio;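 note: reporter cells co-stimulated with 50 nM rosiglitazone agonist during compound treatment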); conditions: HEK293 PPARg-UAS-bla, beta-lactamase ratio, antagonist mode; series mostly up to 76.8 µM
# Procedure, shortened: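 Inhibitors of agonist-stimulated UAS-bla reporter activity were sought in HEK293 cells; rosiglitazone (50 nM) defined full signal and DMSO baseline. Curves fitted to Hill model gave IC50 and efficacy.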
# Ubiquitin carboxyl-terminal hydrolase 1 (Homo sapiens), sequence (O94782 whole entry, looked up): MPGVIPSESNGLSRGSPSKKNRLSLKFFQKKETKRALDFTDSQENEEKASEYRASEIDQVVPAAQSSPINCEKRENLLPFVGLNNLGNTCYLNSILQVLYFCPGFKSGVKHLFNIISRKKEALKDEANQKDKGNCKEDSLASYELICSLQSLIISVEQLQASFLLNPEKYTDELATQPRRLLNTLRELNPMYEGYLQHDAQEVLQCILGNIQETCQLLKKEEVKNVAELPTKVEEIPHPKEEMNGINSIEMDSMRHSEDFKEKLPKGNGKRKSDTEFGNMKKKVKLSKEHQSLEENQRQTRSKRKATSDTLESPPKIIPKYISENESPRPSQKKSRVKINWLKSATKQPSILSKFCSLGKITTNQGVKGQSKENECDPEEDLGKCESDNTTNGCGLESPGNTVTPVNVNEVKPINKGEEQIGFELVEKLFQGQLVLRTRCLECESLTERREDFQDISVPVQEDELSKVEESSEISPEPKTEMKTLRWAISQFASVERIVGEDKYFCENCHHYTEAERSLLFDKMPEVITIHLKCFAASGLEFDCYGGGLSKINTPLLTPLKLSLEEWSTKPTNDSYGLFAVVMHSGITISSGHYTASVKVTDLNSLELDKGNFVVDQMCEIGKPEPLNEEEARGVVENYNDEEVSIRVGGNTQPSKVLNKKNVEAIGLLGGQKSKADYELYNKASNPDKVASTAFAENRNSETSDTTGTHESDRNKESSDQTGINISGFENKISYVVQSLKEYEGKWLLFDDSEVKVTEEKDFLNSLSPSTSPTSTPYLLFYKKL
# phosphoglycerate mutase (Leishmania major), sequence (Q4Q090 1-553): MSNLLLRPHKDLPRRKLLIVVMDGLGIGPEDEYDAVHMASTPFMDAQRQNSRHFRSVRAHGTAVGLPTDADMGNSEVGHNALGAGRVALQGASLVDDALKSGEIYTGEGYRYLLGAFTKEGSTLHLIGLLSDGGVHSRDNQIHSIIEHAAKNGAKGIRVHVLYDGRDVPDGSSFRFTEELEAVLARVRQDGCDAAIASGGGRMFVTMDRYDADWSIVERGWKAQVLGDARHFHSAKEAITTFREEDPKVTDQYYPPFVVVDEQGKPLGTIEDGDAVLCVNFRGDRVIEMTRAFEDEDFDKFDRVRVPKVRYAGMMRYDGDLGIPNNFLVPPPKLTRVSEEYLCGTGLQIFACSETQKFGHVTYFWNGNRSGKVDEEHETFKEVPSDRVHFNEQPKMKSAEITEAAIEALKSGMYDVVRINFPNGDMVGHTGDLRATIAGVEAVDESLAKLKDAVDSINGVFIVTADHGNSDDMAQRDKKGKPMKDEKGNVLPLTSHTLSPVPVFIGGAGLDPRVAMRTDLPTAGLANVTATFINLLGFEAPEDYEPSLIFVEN
# Phosphoglycerate kinase, glycosomal (Trypanosoma brucei brucei), sequence (P07378 whole entry, looked up): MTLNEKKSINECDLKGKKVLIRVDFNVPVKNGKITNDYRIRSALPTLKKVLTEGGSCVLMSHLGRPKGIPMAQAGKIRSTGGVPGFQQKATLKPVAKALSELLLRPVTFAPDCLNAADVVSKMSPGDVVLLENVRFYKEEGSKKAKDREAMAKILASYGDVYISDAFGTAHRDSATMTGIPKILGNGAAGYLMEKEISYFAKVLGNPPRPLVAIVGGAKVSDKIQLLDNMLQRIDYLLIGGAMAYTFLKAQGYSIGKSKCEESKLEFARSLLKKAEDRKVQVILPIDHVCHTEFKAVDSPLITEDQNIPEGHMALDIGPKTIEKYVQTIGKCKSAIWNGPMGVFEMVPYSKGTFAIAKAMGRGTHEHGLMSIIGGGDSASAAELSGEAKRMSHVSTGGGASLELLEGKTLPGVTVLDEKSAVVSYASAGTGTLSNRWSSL
# Peptidyl-prolyl cis-trans isomerase NIMA-interacting 1 (Homo sapiens), sequence (Q13526 whole entry, looked up): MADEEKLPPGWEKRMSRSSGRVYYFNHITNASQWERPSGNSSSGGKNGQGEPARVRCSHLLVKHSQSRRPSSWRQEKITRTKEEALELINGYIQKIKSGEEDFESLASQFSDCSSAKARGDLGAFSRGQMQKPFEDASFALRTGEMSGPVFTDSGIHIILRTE
# Galactokinase (Homo sapiens), sequence (P51570 whole entry, looked up): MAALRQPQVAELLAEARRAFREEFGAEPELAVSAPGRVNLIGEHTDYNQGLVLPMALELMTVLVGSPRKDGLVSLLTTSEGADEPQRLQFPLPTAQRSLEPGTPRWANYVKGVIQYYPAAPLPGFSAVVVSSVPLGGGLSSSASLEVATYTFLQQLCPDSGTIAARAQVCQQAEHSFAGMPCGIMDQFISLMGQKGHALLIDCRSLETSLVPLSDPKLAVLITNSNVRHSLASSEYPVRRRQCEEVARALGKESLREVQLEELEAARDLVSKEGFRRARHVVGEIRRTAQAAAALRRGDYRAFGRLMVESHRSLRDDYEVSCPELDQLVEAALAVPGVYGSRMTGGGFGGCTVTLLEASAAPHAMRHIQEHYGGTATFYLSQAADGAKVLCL
# DNA dC->dU-editing enzyme APOBEC-3G (Homo sapiens), sequence (Q9HC16 whole entry, looked up): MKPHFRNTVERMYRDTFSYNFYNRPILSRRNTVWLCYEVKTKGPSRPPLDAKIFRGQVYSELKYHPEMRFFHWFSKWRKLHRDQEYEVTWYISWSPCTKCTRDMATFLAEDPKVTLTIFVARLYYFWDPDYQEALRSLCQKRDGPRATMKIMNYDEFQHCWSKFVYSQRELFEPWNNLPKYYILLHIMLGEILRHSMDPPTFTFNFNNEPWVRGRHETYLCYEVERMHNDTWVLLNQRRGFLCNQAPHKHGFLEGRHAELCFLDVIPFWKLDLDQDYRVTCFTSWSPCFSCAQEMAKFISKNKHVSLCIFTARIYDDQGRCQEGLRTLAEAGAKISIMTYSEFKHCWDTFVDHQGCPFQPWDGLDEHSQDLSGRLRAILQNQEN
# Estrogen receptor (Homo sapiens), sequence (P03372 whole entry, looked up): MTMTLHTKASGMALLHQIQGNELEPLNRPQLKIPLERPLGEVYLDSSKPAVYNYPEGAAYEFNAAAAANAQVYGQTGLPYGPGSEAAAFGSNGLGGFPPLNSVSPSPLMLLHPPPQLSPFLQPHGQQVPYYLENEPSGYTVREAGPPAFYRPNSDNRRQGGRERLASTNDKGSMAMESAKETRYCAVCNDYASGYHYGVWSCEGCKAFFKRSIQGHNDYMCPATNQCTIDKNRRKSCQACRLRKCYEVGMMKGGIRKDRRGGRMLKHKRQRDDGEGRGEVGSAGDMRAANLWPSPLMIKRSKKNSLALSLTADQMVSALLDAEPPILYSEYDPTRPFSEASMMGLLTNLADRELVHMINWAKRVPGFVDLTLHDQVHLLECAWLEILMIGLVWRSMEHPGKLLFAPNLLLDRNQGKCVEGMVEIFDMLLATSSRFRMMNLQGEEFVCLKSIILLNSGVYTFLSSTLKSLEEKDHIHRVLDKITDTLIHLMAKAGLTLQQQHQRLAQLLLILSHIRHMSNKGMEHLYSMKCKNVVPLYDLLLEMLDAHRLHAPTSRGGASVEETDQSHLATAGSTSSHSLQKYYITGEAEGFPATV
# Androgen receptor (Homo sapiens), sequence (P10275 whole entry, looked up): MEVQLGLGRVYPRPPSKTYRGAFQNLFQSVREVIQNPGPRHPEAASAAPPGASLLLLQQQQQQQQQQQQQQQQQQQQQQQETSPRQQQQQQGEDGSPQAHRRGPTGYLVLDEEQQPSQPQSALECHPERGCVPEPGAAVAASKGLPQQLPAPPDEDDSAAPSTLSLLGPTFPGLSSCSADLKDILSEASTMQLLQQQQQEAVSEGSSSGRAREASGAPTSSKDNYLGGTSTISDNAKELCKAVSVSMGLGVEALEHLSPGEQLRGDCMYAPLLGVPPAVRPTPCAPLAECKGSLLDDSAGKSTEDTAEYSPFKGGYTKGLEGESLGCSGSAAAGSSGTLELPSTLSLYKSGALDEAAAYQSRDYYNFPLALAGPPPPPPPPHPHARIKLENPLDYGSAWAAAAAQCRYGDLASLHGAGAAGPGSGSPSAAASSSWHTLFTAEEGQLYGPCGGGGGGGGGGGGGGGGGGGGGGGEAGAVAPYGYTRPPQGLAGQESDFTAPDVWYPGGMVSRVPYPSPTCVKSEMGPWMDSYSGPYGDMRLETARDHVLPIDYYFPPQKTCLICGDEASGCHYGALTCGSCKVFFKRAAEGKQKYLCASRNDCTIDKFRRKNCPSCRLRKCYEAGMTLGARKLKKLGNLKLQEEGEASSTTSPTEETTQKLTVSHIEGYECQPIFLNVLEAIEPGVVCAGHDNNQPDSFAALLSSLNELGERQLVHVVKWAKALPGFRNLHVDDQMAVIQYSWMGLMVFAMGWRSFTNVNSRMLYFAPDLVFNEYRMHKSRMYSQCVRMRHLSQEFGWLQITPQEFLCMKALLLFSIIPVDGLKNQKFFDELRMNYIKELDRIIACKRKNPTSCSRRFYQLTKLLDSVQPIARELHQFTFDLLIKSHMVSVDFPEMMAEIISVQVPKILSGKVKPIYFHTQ
# Peroxisome proliferator-activated receptor gamma (Homo sapiens), sequence (P37231 whole entry, looked up): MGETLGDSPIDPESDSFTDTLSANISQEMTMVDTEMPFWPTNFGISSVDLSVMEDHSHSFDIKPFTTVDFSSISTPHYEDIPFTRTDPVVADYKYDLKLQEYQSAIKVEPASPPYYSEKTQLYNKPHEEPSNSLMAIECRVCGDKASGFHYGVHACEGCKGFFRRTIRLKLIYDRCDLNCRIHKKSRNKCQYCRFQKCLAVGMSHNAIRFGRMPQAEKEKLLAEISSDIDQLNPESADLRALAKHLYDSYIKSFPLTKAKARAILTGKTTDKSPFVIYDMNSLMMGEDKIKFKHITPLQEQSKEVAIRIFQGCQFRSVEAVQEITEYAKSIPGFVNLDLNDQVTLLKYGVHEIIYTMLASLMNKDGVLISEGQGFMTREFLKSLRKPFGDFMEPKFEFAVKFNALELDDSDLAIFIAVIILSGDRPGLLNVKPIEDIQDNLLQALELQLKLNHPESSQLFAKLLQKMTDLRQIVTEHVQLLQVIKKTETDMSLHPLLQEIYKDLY
Compound,outcome [1],outcome [2],Potency [3],outcome [4],Potency [5],Potency [6],Potency [7],outcome [8],Potency [9],outcome [10],outcome [11],outcome [12],activation [13],outcome [14],outcome [15],outcome [16],Potency [17]
O=C(O)c1cccnc1Nc1cccc(C(F)(F)F)c1,inactive,inactive,inactive,inactive,inactive,inactive,inactive,inactive,inactive,,,,,,,,
O=C1NC(=O)C(c2ccccc2[N+](=O)[O-])=C1Nc1ccc(O)c(Cl)c1,inactive,inactive,,inactive,inactive,inactive,inactive,inactive,inactive,inactive,,,,,,,
O=c1cc(N2CCOCC2)oc2c(-c3ccccc3)cccc12,inactive,inactive,inactive,inactive,inactive,inactive,inactive,inactive,inactive,inactive,,,,,,,
CCN(CC)C(=S)SSC(=S)N(CC)CC,inactive,inactive,206 nM (active),inactive,inactive,inactive,inactive,,,,inactive,inactive,6.34%,inactive,inactive,inactive,inactive
COc1cc2nc(N3CCN(C(=O)C4CCCO4)CC3)nc(N)c2cc1OC (stereo not drawn),inactive,inactive,inactive,inactive,inactive,inactive,inactive,inactive,inactive,,,,,,,,
CC(=O)O[C@H]1C(=O)[C@@]2(C)C([C@H](OC(=O)c3ccccc3)[C@]3(O)C[C@H](OC(=O)[C@H](O)[C@@H](NC(=O)c4ccccc4)c4ccccc4)C(C)=C1C3(C)C)[C@]1(OC(C)=O)CO[C@@H]1C[C@@H]2O (stereo partly drawn),inactive,inactive,9.2 nM (active),,inactive,inactive,inactive,,,,,,,,,,
COc1ccccc1N1CCN(CCN(C(=O)C2CCCCC2)c2ccccn2)CC1,inactive,inactive,inactive,inactive,inactive,inactive,inactive,inactive,inactive,,,,,,,,
O=C(CCc1ccc(O)cc1)c1c(O)cc(O)cc1O,inactive,inactive,inactive,inactive,inactive,inactive,,inactive,inactive,inactive,,,,,,,
CC(C)c1ccc2c(c1)c(SC(C)(C)C)c(CC(C)(C)C(=O)O)n2Cc1ccc(Cl)cc1,inactive,inactive,inactive,inactive,inactive,inactive,25.1 µM (active) and 50.1 µM (active),,,inactive,,,,,,,
